Measured values reported in publication PMC7826789 (International Journal of Molecular Sciences, 2021).

Experiments:
Details in all cases: Compound Concentration (nM):1000
CSF1R = tested on: CSF1R
CSK = tested on: CSK
CSNK1A1L = tested on: CSNK1A1L
CSNK1A1 = tested on: CSNK1A1
CSNK1D = tested on: CSNK1D
CSNK1E = tested on: CSNK1E
CSNK1G1 = tested on: CSNK1G1
CSNK1G2 = tested on: CSNK1G2
CSNK1G3 = tested on: CSNK1G3
CSNK2A1 = tested on: CSNK2A1
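Further: KINOMEscan scanMAX binding as percent activity remaining versus control; lower means stronger binding.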

Row | Structure (SMILES) | Percent Control (CSF1R) [%] | Percent Control (CSK) [%] | Percent Control (CSNK1A1L) [%] | Percent Control (CSNK1A1) [%] | Percent Control (CSNK1D) [%] | Percent Control (CSNK1E) [%] | Percent Control (CSNK1G1) [%] | Percent Control (CSNK1G2) [%] | Percent Control (CSNK1G3) [%] | Percent Control (CSNK2A1) [%]
1 | C/C(Nc1ccc(S(N)(=O)=O)cc1)=C1/C(=O)Nc2ccccc21 [GW335962X] | 100 | 86 | 97 | 67 | 87 | 100 | 88 | 85 | 99 | 57
2 | Cl.O=C(Nc1ccc(Oc2ccc3[nH]c(NC(=O)c4ccco4)nc3c2)cc1)Nc1cc(C(F)(F)F)ccc1F [GW683134A] | 1.5 | 85 | 90 | 100 | 98 | 93 | 100 | 100 | 100 | 88
3 | CN(C)c1cc2c(Nc3ccc4c(cnn4Cc4ccccc4)c3)ncnc2cn1 [GW282974X] | 100 | 23 | 84 | 82 | 97 | 85 | 80 | 100 | 100 | 82
4 | Nc1ncnc2occ(-c3ccc(NC(=O)Nc4cc(C(F)(F)F)ccc4F)cc3)c12 [GW770249X] | 0.2 | 74 | 92 | 100 | 82 | 76 | 98 | 92 | 99 | 100
5 | COc1cccc(-c2c[nH]c3c(N/N=C/c4ccncc4)ncnc23)c1 [GW814408X] | 46 | 66 | 100 | 88 | 92 | 83 | 100 | 90 | 100 | 14
6 | O=C1Nc2ccc(C(=O)c3ccco3)cc2C1=Cc1cc(Cl)c(O)c(Cl)c1 [GW406108X] | 93 | 79 | 100 | 93 | 100 | 100 | 82 | 96 | 100 | 9.7
7 | CC(C)COC(=O)c1ccc2c(c1)/C(=C/Nc1ccc(S(N)(=O)=O)cc1)C(=O)N2 [GW416981X] | 100 | 100 | 50 | 99 | 100 | 100 | 96 | 94 | 100 | 9
8 | NS(=O)(=O)c1ccc(N/N=C2\C(=O)Nc3ccc(Cl)cc32)cc1 [GW280670X] | 100 | 100 | 100 | 100 | 100 | 93 | 100 | 100 | 100 | 81
9 | COc1cc2ncnc(Nc3ccc4c(cnn4Cc4ccccc4)c3)c2cc1OC.Cl [GW282449A] | 100 | 5.1 | 100 | 100 | 100 | 97 | 100 | 100 | 100 | 82
10 | Cc1cc(O)cc(C)c1/C=C/c1cncc(C(N)=O)c1 [GW435821X] | 34 | 80 | 100 | 100 | 100 | 86 | 100 | 100 | 100 | 90
11 | COc1ccccc1-c1cc(/C=C2\C(=O)Nc3ncc(Br)cc32)cc(Br)c1O [GW442130X] | 100 | 100 | 100 | 100 | 94 | 79 | 100 | 94 | 100 | 66
12 | NS(=O)(=O)c1ccc(N/N=C2\C(=O)Nc3ccc(-c4cnco4)cc32)cc1 [GW276655] | 100 | 92 | 78 | 76 | 60 | 96 | 100 | 72 | 91 | 50
13 | COc1cccc(-n2ncc3c(N/N=C/c4ccncc4)ncnc32)c1 [GW784752X] | 100 | 78 | 91 | 94 | 92 | 100 | 100 | 100 | 100 | 20
14 | CN(C)CCNC(=O)Nc1ccc(N(C)c2ccnc(Nc3ccc(CS(C)(=O)=O)cc3)n2)cc1.Cl [GW830900A] | 0.6 | 98 | 85 | 79 | 93 | 88 | 90 | 96 | 95 | 78
15 | COc1ccc2c(-c3ccnc(Nc4cccc(OC(F)(F)F)c4)n3)cnn2n1 [GW810372X] | 100 | 100 | 100 | 92 | 100 | 100 | 98 | 100 | 100 | 67
16 | COc1cc2ncn(-c3cc(O[C@H](C)c4ccccc4Cl)c(C(N)=O)s3)c2cc1OC [GSK237701A] | 63 | 88 | 60 | 88 | 100 | 100 | 85 | 89 | 100 | 83
17 | NS(=O)(=O)c1ccc(Nc2ncc(-c3ccccc3)o2)cc1 [GW572399X] | 100 | 100 | 100 | 100 | 100 | 83 | 100 | 100 | 100 | 76
18 | COc1ccc(COc2ccc(Cc3cnc(N)nc3N)cc2OC)cc1 [GW632580X] | – | 87 | 86 | 100 | 100 | 100 | 88 | 88 | 100 | 90
19 | COc1cc(C=NNc2ncnc3c2cnn3-c2ccccc2)ccc1O [GW513184X] | 100 | 100 | 100 | 77 | 86 | 51 | 100 | 57 | 93 | 28
20 | COc1cc(C)c(N(C)C(=O)CN(C)C)cc1Nc1nc(Nc2cccc(F)c2C(N)=O)c2cc[nH]c2n1 [GSK2219385] | 100 | 95 | 67 | 47 | 23 | 23 | 54 | 11 | 28 | 78

Row | Structure (SMILES) | Percent Control (CSF1R) [%] | Percent Control (CSK) [%] | Percent Control (CSNK1A1L) [%] | Percent Control (CSNK1A1) [%] | Percent Control (CSNK1D) [%] | Percent Control (CSNK1E) [%] | Percent Control (CSNK1G1) [%] | Percent Control (CSNK1G2) [%] | Percent Control (CSNK1G3) [%] | Percent Control (CSNK2A1) [%]
21 | CCS(=O)(=O)c1ccc(OC)c(Nc2ncc(-c3cccc(OC)c3)o2)c1 [GW580509X] | 72 | 90 | 100 | 100 | 100 | 85 | 99 | 100 | 97 | 21
22 | Cl.c1ccc(Cc2nc3ccc(Nc4ncnc5ccccc45)cc3[nH]2)cc1 [GR269666A] | 100 | 22 | 100 | 100 | 100 | 93 | 100 | 100 | 100 | 82
23 | COc1cc(N2CCN(C(C)C)CC2)ccc1Nc1nc(Nc2ccc(F)cc2C(=O)NC[C@@H](O)CO)c2cc[nH]c2n1 [GSK1392956A] | 100 | 86 | 68 | 35 | 31 | 46 | 52 | 32 | 29 | 51
24 | NS(=O)(=O)c1ccc(N/N=C2\C(=O)Nc3ccc(C(=O)NCCc4c[nH]cn4)cc32)cc1 [GW300660X] | 100 | 100 | 100 | 89 | 100 | 100 | 100 | 100 | 100 | 27
25 | C[C@@H](Oc1cc(-n2cnc3ccc(OC4CCN(C)CC4)cc32)sc1C(N)=O)c1ccccc1Cl [GSK579289A] | 65 | 76 | 89 | 77 | 80 | 100 | 83 | 80 | 100 | 55
26 | CCS(=O)(=O)c1ccc(OC)c(Nc2ncc(-c3cccc(F)c3)o2)c1 [GW621970X] | 48 | 98 | 100 | 100 | 100 | 100 | 100 | 100 | 100 | 6.2
27 | CC1=C(C(=O)Nc2ccc3[nH]ncc3c2)C(c2ccc(Cl)c(Cl)c2)CC(=O)N1 (stereo not drawn) [GSK299115A] | 97 | 91 | 66 | 84 | 100 | 100 | 100 | 88 | 96 | 91
28 | Cl.O=C(Nc1ccc(Oc2ccc3[nH]c(NC(=O)c4ccccc4)nc3c2)cc1)Nc1cc(C(F)(F)F)ccc1F [GW709042A] | 6.1 | 96 | 97 | 100 | 87 | 83 | 100 | 100 | 100 | 92
29 | Cl.O=S1CCN(Cc2ccc(-c3ccc4ncnc(Nc5ccc(OCc6ccccc6)c(F)c5)c4c3)o2)CC1 [GW576924A] | 100 | 100 | 100 | 100 | 100 | 100 | 100 | 100 | 100 | 84
30 | CCc1ccc(Oc2nccc(-c3c(-c4ccc(F)cc4)ncn3C3CCNCC3)n2)cc1 [SB-242719] | 100 | 80 | 66 | 5.1 | 1.7 | 0.4 | 83 | 40 | 53 | 77
31 | CCn1c(-c2nonc2N)nc2c(C#CC(C)(C)O)nc(OCCNC)cc21.Cl [GSK949675] | 100 | 100 | 100 | 94 | 100 | 100 | 100 | 92 | 100 | 100
32 | O=C(Nc1n[nH]c2nc(-c3ccc(O)cc3)c(Br)cc12)C1CC1 [SB-725317] | 100 | 100 | 100 | 100 | 100 | 85 | 100 | 100 | 100 | 87
33 | COc1cc(/C=N/Nc2ncnc3[nH]ncc23)ccc1O [GW578748X] | 93 | 67 | 94 | 61 | 57 | 60 | 67 | 42 | 79 | 8.7
34 | Cl.O=C(O[C@H]1CN[C@H](C#Cc2cc3ncnc(Nc4ccc5c(cnn5Cc5ccccc5)c4)c3s2)C1)N1CCOCC1 [GSK200398A] | 100 | 67 | 92 | 89 | 91 | 79 | 92 | 100 | 92 | 75
35 | CC1=C(C(=O)Nc2ccc3[nH]ncc3c2)C(c2ccc3ccccc3c2)CC(=O)N1 (stereo not drawn) [GSK270822A] | 82 | 95 | 64 | 91 | 100 | 100 | 92 | 89 | 100 | 80
36 | CN1CCN(C(=O)c2ccc(NC(=O)Nc3ccc(N(C)c4ccnc(Nc5ccc(CS(C)(=O)=O)cc5)n4)cc3)cc2)CC1.Cl [GW830263A] | 0 | 62 | 100 | 85 | 99 | 75 | 100 | 100 | 100 | 83
37 | COc1ccc2cc(-c3c(-c4ccncc4)nc(-c4ccc(S(C)(=O)=O)cc4C)n3C)ccc2c1 [SB-633825] | 93 | 98 | 55 | 85 | 86 | 69 | 90 | 81 | 100 | 82
38 | COc1ccc2[nH]c3c4[nH]c5ccc(OC)cc5c4c4c(c3c2c1)C(=O)NC4=O [GW296115X] | 58 | 95 | 91 | 62 | 94 | 52 | 74 | 86 | 100 | 61
39 | COC(=O)Nc1nc2ccc(Oc3ccc(NC(=O)Nc4cc(C(F)(F)F)ccc4F)cc3)cc2s1.Cl [GW693917A] | 2.3 | 70 | 92 | 83 | 100 | 98 | 96 | 100 | 94 | 91
40 | NS(=O)(=O)c1ccc(N/N=C2\C(=O)Nc3ccc(C(=O)NCc4ccncc4)cc32)cc1 [GW300657X] | 99 | 87 | 60 | 83 | 92 | 98 | 87 | 100 | 67 | 53
